Assay results from PubChem BioAssay (Tox21).
Results filed as inconclusive are left out. A call without a number means that no potency is given here. Active and inactive are the calls of the source. Calls come from the whole dose curve; as a rule, active = well fitted inhibition curve with a large enough effect in the repeat runs; inconclusive = weak or mixed curves, or effect the other way; inactive = no such curve, though single readings can be large or run the other way.

test: qHTS assay to identify small molecule antagonists of the retinoic acid receptor (RAR) signaling pathway (AID 1159552; note: nearly all actives have a fitted effect of over 50% in size); conditions: C3RL4 RARE luciferase reporter, retinol-stimulated, 6 h; series mostly up to 92.4 µM
Text: National Center for Advancing Translational Sciences [NCATS]
NIH Chemical Genomics Center [NCGC]
U.S. Environmental Protection Agency [EPA]
National Institutes of Environmental Health Sciences [NIEHS]
National Toxicology Program [NTP]
U.S. Food and Drug Administration [FDA]
All-trans Retinoic acid (atRA) is the potent natural metabolite of retinol and plays an important role in normal embryonic development and maintenance of cellular phenotype in adult animals. atRA is the activating ligand for the retinoic acid receptors (RARs) which form heterodimers with retinoid X receptors (RXRs) on the retinoic acid response element (RARE). Through activation of the RAR/RXRs nuclear receptors, atRA regulates the transcription of a large number of protein-coding genes and regulatory RNAs. Intracellular levels of atRA are controlled by the retinol signaling pathway (RSP) that regulates the biosynthesis and catabolism of atRA to maintain physiological levels. Chemicals that interfere with the RSP can cause abnormal intracellular levels of atRA and therefore are potential developmental toxicants. To assess compounds for the potential adverse effect on embryonic development through interfering with retinol signaling, a cell-based RARE luciferase reporter gene assay was used. C3RL4 cell line (OARSA/CFSAN/FDA, Laurel, MD) was used to screen Tox21 10K compound library for identifying inhibitors of the RSP.
Tox21 Assay Protocol Summary:
C3RL4 cells were seeded at 1,000/well in 4 uL of assay medium into white solid 1,536-well tissue culture plates (Greiner Bio-One North America Inc. Monroe, NC) using a Multidrop Combi (Thermo Scientific, Waltham, MA) dispenser. After incubation at 37 C and 5% CO2 for an overnight, 23 nL of compounds dissolved in DMSO, positive control or DMSO only were transferred by a Pintool station (Kalypsys, San Diego, CA). One ul of 1 uM (final concentration) of Retinol was added right after the compound addition by using a Flying Reagent Dispenser (FRD) (Aurora Discovery, San Diego, CA). After 6 hr incubation at 37 C and 5% CO2, 5 uL of Amplite Luciferase reagent (AAT Bioquest Inc. Sunnyvale, CA) was added to each assay plate using an FRD. Luminescence was quantified on a ViewLux plate reader (PerkinElmer, Waltham, MA) after 30 min incubation at room temperature.

| Structure (SMILES) | Potency |
| --- | --- |
| Nc1ccc(N)c2c1C(=O)c1ccccc1C2=O | inactive |
| O=C(O)C1(C(=O)Nc2ccc(Cl)cc2Cl)CC1 | inactive |
| Cc1ccc(N=Nc2c(O)c(C(=O)O)cc3ccccc23)c(S(=O)(=O)O)c1 | inactive |
| CCC(=O)O[C@]1(C(=O)CCl)[C@@H](C)C[C@H]2[C@@H]3CCC4=CC(=O)C=C[C@]4(C)[C@@]3(F)[C@@H](O)C[C@@]21C | inactive |
| OCc1cc(C(O)CNCCCCCCOCCCCc2ccccc2)ccc1O (stereo not given) | inactive |
| CCCCCC[C@@H](O)C/C=C\CCCCCCCC(=O)OC | inactive |
| O=C(O)c1ccccc1Cl | inactive |
| CCCCC1=NC2(CCCC2)C(=O)N1Cc1ccc(-c2ccccc2-c2nn[nH]n2)cc1 | inactive |
| C[C@@H]1C[C@H]2O[C@@]3(O[C@@H]2C(C)(C)O)[C@H](O)[C@@]2(C)[C@@H]4CC[C@H]5C(C)(C)[C@@H](O[C@@H]6OC[C@@H](O)[C@H](O)[C@H]6O)CC[C@@]56C[C@@]46CC[C@]2(C)[C@@H]13 | inactive |
| O=S(c1cc(Cl)cc(Cl)c1O)c1cc(Cl)cc(Cl)c1O | inactive |
| CC(COCCO)OCCO (stereo not given) | inactive |
| C[N+](C)(C)CCOC(=O)CCC(=O)OCC[N+](C)(C)C | inactive |
| O=C(Cl)c1cc(C(=O)Cl)cc(C(=O)Cl)c1 | inactive |
| O=C1[C@H]2CCCC[C@H]2C(=O)N1CCCCN1CCN(c2nsc3ccccc23)CC1 | inactive |
| O=[N+]([O-])c1ccc2[nH]ncc2c1 | inactive |
| Nc1cc(C(=O)O)c(O)c(S(=O)(=O)O)c1 | inactive |
| O=C(Nc1ccccc1)c1ccccc1O | inactive |
| COCC(C)OC(C)=O (stereo not given) | inactive |
| O=C1OC(=O)C2C3C=CC(C3)C12 (stereo not given) | inactive |
| CCCCCCCCO[C@@H]1O[C@H](CO)[C@@H](O)[C@H](O)[C@H]1O | inactive |

| Structure (SMILES) | Potency |
| --- | --- |
| CCOC(=O)NCCOc1ccc(Oc2ccccc2)cc1 | inactive |
| Cc1nn(C)c(Oc2ccccc2)c1/C=N/OCc1ccc(C(=O)OC(C)(C)C)cc1 | inactive |
| O=C(O)C(S)C(S)C(=O)O (stereo not given) | inactive |
| CCOC(=O)C(O)c1ccccc1 (stereo not given) | inactive |
| CC(C)(O)c1ccc(CNC(=O)c2cccnc2Oc2ccc(F)cc2)cc1 | inactive |
| CCCCCCc1ccc(-c2ccc(C#N)cc2)cc1 | inactive |
| CCCCCCCCCCO[C@@H]1O[C@H](CO)[C@@H](O)[C@H](O)[C@H]1O | inactive |
| CCCCOC(=O)CCCCCCCC(=O)OCCCC | inactive |
| COc1ccc2cccc(CCNC(C)=O)c2c1 | inactive |
| Nc1ccc([N+](=O)[O-])c(C(F)(F)F)c1 | inactive |
| CC(CC=O)c1ccccc1 (stereo not given) | inactive |
| CCCCCCOC(=O)NC(=N)c1ccc(NCc2nc3cc(C(=O)N(CCC(=O)OCC)c4ccccn4)ccc3n2C)cc1 | inactive |
| CCNc1cc(O)ccc1C | inactive |
| C#Cc1cccc(Nc2ncnc3cc(OCCOC)c(OCCOC)cc23)c1 | inactive |
| c1ccc(-c2ccccn2)nc1 | inactive |
| O=C(O)c1ccc(-n2nc(-c3ccccc3O)nc2-c2ccccc2O)cc1 | inactive |
| NS(=O)(=O)c1ccc(N2CCCCS2(=O)=O)cc1 | inactive |
| CCCCCCCC/C=C\CCCCCCCC(=O)OCC | inactive |
| CCn1cc(C(=O)O)c(=O)c2cnc(N3CCNCC3)nc21 | inactive |
| CCOC(=O)C(=O)CCc1ccccc1 | inactive |
